Source: PubChem BioAssay

assay: RAM pathway blockade in budding yeast – dse1pr::URA3 reporter, 5-FOA selection, pilot screen (AID 869);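 also: 0% = DMSO wells with no growth and 100% = 10 µM 1-NA-PP1 with full growth; RAM network block rescues cells from 5-FOA so hits raise OD615 growth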; conditions: S. cerevisiae dse1pr::URA3 5-FOA growth, OD615, 2 d; at 10 µM; hits give high values; strain carries analog-sensitive mutant Cbk1 kinase;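 active = inhibition over a set limit, the all-compound mean plus 3 SD, in both replicate runs; inconclusive = over that limit in just one replicate run; inactive = at or under that limit in both runs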

inhibition, inactive:
CCOC(=O)Cn1c(=O)oc2cc(S(=O)(=O)NCc3ccccn3)ccc21 1.79%
CCOC(=O)C1C(C)N=C2SCC(=O)N2C1c1cccc(Br)c1 (stereo not given) 0.36%
CN1CCN(c2cc3c(c4c2[nH]c2ccccc24)C(=O)CC(C)(C)C3)CC1 0.76%
Cc1cc(/C=N/n2cnnc2)c(C)n1-c1ccc(C(=O)O)cc1 0.98%
O=C(CSc1cn(Cc2ccccc2)c2ccccc12)Nc1nccs1 1.73%
CCOC(=O)CN1Cc2cccc(C(=O)O)c2C1=O 0.535%
CCOC(=O)C1CCCN(C(=O)c2ccc(CNc3c(N4CCC(C)CC4)c(=O)c3=O)cc2)C1 (stereo not given) 2.57%
O=C1C(Cl)=C(N2CCCCCC2)C(=O)N1c1ccccc1 0.8%
O=C(Nc1c(C(=O)O)oc2ccc(Br)cc12)c1ccccc1 2.95%
CC1(C)CC(=O)C2(CC3=C(CC(C)(C)CC3=O)O2)C(=O)C1 1.96%
CCCn1nc(NC(=O)CC(C)C)c2cc3ccccc3nc21 2.49%
Cc1ccc(C2=[N+]([O-])C3(CCCCC/C3=N\O)N(O)C2(C)C)o1 (stereo not given) -0.505%
COc1ccc(-c2nc(CS(=O)CC(=O)NCC3CCCO3)c(C)o2)cc1 (stereo not given) -0.795%
CN(C(=O)c1ccc2c(c1)OCO2)C1(C(=O)NC2CCCCC2)CCCCC1 1.91%
CCn1c(=O)cc(OCC(=O)N2CCc3ccccc32)c2ccccc21 2.09%
Cn1c(=O)[nH]c(=O)c2[nH]c(CN3CCN(Cc4ccccc4)CC3)nc21 0.395%
CCCCOC(=O)Cc1c(O)c2ccccc2[nH]c1=O 1.82%
CCOc1ccc(S(=O)(=O)Nc2ccccc2C(=O)NCC2CCCO2)cc1 (stereo not given) 1.91%
O=C1C(Cl)=C(NCC2CCCO2)C(=O)N1C1CCCCC1 (stereo not given) 1.46%
CC1=C(C(=O)N2CCOCC2)C(c2cccs2)NC(=O)N1 (stereo not given) 1.26%
CCC1CCCCN1C(=O)CSc1nnc(-c2ccc(Cl)cc2)o1 (stereo not given) 1.89%
COC(=O)CN1C(=O)C(O)(CC(=O)c2cccc(Br)c2)c2ccccc21 (stereo not given) 1.2%
O=P(O)(CCc1ccccn1)CN1CCOCC1 2.73%
O=C(NCc1cccnc1)NC1(C(F)(F)F)Oc2ccc(Cl)cc2O1 (stereo not given) 0.4%
CN(C)C(C(=O)NC1CCCCC1)c1ccc(Cl)cc1 (stereo not given) 0.575%
COc1ccc(C)cc1NC(=O)C1CCCN(S(=O)(=O)c2c(C)noc2/C=C/N(C)C)C1 (stereo not given) -0.18%
COc1ccc(S(=O)(=O)Nc2ccc3c(c2)OCO3)cc1C(=O)O 0.425%
O=C(Nc1nnc(C2CC2)s1)c1cc(-c2ccccc2)nn1-c1ccccc1 2.71%
O=C(Oc1cccnc1)c1cccc(Cl)c1 0.79%
COc1ccc(N2CCN(C(=O)c3ccc4nc(N5CCCCC5)sc4c3)CC2)cc1 2.52%
O=C(Cn1cc2c(n1)CCCC2)Nc1ccccc1Br 1.64%
CCCN(CC1CC1)S(=O)(=O)c1ccc(S(N)(=O)=O)cc1 0.505%
Fc1ccccc1N1CCN(C2CCN(Cc3c[nH]c4ccccc34)CC2)CC1 1.08%
COc1ccccc1NC(=O)C1=C(C)Nc2nc(-c3cccs3)nn2C1c1cccnc1 (stereo not given) 2.23%
COc1ccccc1NC1C=CS(=O)(=O)C1 (stereo not given) 0.335%
COc1ccc(C2(C(=O)NCCCN(C)C)CCOCC2)cc1 1.26%
COc1ccccc1C1NC(=O)NC(C)=C1C(=O)Nc1cccc(C)c1C (stereo not given) 0.77%
CCCCSCc1[nH]c(=O)[nH]c1C(=O)CCCCC(=O)OCC 0.975%
Cn1cc(S(=O)(=O)N2CCN(Cc3ccccc3)CC2)c(=O)n(C)c1=O 0.755%
CCOc1ccc(S(=O)(=O)n2ccnc2)c2ccccc12 0.31%
